Data as given in article PMC11062922 (Nature Chemical Biology, 2023).
Like-named read-outs stand apart in the source and are kept apart here.

Test system: PIK3CD
Design: species or system human, MV4-11 + K-562 + COLO205 + SK-N-BE2 + OVCAR-8
Conditions: read-out: apparent Kd, n = 1
[1] = compound concentrations: 100 nM and 1000 nM (sheet 'Samples'), CATDS: 1
[2] = compound concentrations:100 nM and 1000 nM (sheet 'Samples')

## Nc1ncc(-c2ccc3nccc(-c4ccncc4)c3c2)cc1S(=O)(=O)N1CCCCC1 [GSK1693850A]
Compound concentrations: 100 nM and 1000 nM (sheet 'Samples'), CATDS: 0.491044301139066
  potency estimated from few doses: 4.69 nM

## CC(C)N1CCN(Cc2cnc(-c3cc(-c4cccc5[nH]ccc45)cc4[nH]ncc34)o2)CC1 [GSK2269557]
[1]
  potency estimated from few doses: 1.45 nM

## CCn1c(-c2ccncc2)nc2cnccc21 [SB-735216]
Compound concentrations: 100 nM and 1000 nM (sheet 'Samples'), CATDS: 0.88201100485399897
  potency estimated from few doses: 172 nM

## CCCCCc1nc2c(N)ncnc2n1CCCCC [SKF-97255]
[1]
  potency estimated from few doses: 152 nM

## C[C@H]1CC[C@@H](C(=O)Nc2ccccc2)CN1c1cc(-c2ccc3c(N)n[nH]c3c2)nc(N)n1 [GSK2283293_KCGS]
[2]
  potency estimated from few doses: 168 nM

## Cc1nn2c(=O)cc(N3CCOCC3)nc2n1Cc1cccc(Cl)c1Cl [GSK2342769A]
[2]
  potency estimated from few doses: 87.6 nM

## CC(C)c1ccc(O)cc1Nc1ccnc2ccc(C(F)(F)F)cc12 [GW482059X]
Compound concentrations: 100 nM and 1000 nM (sheet 'Samples'), CATDS: 0.57570605535332697
  potency estimated from few doses: 139 nM

## COc1ncc(-c2cc(-c3ncc(CN4C[C@@H](C)O[C@@H](C)C4)o3)c3cn[nH]c3c2)cc1NS(C)(=O)=O [GSK2292767]
Compound concentrations: 100 nM and 1000 nM (sheet 'Samples'), CATDS: 0.86289624081171401
  potency estimated from few doses: 0.614 nM

## O=C(NCCNc1ccnc(NCc2ccc(F)cc2)n1)c1cc2ccccc2s1 [GSK1379944A]
[2]
  potency estimated from few doses: 200 nM

## COc1ccc(Nc2nccc(N3CCC(NC(=O)c4cccc(NC(C)=O)c4)C3)n2)cc1 (centres unmarked) [GSK1379732A]
[1]
  potency estimated from few doses: 141 nM

## O=c1cc(N2CCOCC2)nc2n(Cc3ccc(F)c(Cl)c3)ccn12 [GSK2297099A]
[2]
  potency estimated from few doses: 150 nM
